# Results as given in PubChem BioAssay (EPA / NIEHS).
# Records with an inconclusive call do not appear. A structure can be active in one record and inactive in another. Active and inactive are the calls of the source. How the source made its calls, unless noted: active means hit-call score of the fitted dose curve at least 0.9, where 1 is the maximum; inactive means score below 0.9.
# How the values were obtained:
# [1] = CCTE_Shafer_MEA_dev_bursting_electrodes_number: CCTE's Neural Network Formation Assay for Number of Bursting Electrodes, Shafer Lab (AID 2284043; active means hit-call score of the fitted dose curve at least 0.9, where 1 is the maximum;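 on AC50: potency is for loss of bursting electrodes relative to DMSO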)
# Summary of the method: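 Number of electrodes reaching ≥1 burst every 2 min was recorded at DIV 5, 7, 9 and 12 and collapsed as trapezoidal area under the curve. Cultures were rat cortical neurons on MEA plates, dosed continuously from plating with medium and treatment refreshed on DIV 5 and 9.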
# [2] = CCTE_Shafer_MEA_dev_per_burst_interspike_interval: CCTE's Neural Network Formation Assay for Burst Interspike Interval, Shafer Lab (AID 2284044);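 further: mean spike spacing inside bursts as AUC over recordings on days 5 7 9 12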
# Summary of the method: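 Neurons from rat cortex plated onto PEI-coated MEA wells with laminin […] at 1.5 x 10^5 cells/well, then treated from day 0. Media and compound fully replaced on DIV 5 and 9. Extracellular spontaneous firing recorded four times; interspike interval per burst summarised as AUC.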
# [3] = CCTE_Shafer_MEA_dev_burst_duration_mean: CCTE's Neural Network Formation Assay for Mean Burst Duration, Shafer Lab (AID 2284045);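 on AC50: curve fitted for loss meaning shorter burst duration than DMSO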
# Summary of the method: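 Mean single-electrode burst duration (first to last spike), averaged over bursting electrodes per well, then integrated as area-under-curve across recordings at days 5, 7, 9 and 12. Rat cortical cultures on MEAs, compound present from plating, refreshed at feeds.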
# [4] = CCTE_Shafer_MEA_dev_interburst_interval_mean: CCTE's Neural Network Formation Assay for Mean Interburst Interval, Shafer Lab (AID 2284046);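 further: well-mean interburst interval of bursting electrodes as AUC over four recording days; curve fitted for decrease in interburst interval relative to DMSO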
# Summary of the method: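 Primary rat cortical neurons on PEI-coated 48-well MEA plates (laminin added with cells at plating) (16 electrodes/well), exposed from plating day 0 with renewal at DIV 5 and 9. Mean inter-burst interval averaged over bursting electrodes, AUC across days 5, 7, 9, 12; DMSO baseline.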
# [5] = CCTE_Shafer_MEA_dev_inter_network_spike_interval_mean: CCTE's Neural Network Formation Assay for Mean Inter-network Spike Interval, Shafer Lab (AID 2284047)
# Summary of the method: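 Mean time between consecutive network-spike peaks, recorded extracellularly (adaptive spike detection) on DIV 5, 7, 9 and 12, summarized as trapezoidal AUC. Rat cortical cultures on MEAs dosed continuously days 0–12, re-dosed at feeds; loss-of-signal fit relative to DMSO.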
# [6] = CCTE_Shafer_MEA_dev_network_spike_number: CCTE's Neural Network Formation Assay for Number of Network Spikes, Shafer Lab (AID 2284048);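 further: synchronized bursts across electrodes counted on days 5 7 9 12 and integrated as AUC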;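 on AC50: fit as a loss of signal meaning fewer network spikes than DMSO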
# Summary of the method: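 Number of network spikes (coordinated firing across electrodes) recorded on days 5, 7, 9 and 12 and summarised as area under the curve. Rat cortical cultures on MEA, continuous compound exposure with full medium/treatment exchange at DIV 5 and 9.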
# [7] = CCTE_Shafer_MEA_dev_network_spike_peak: CCTE's Neural Network Formation Assay for Mean Number of Electrodes in Network Spike, Shafer Lab (AID 2284049);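 on AC50: fitted for loss of signal meaning fewer electrodes in network spikes than DMSO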
# Summary of the method: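 Rat cortical primary culture, 1.5 x 10^5 cells/well, 48-well MEA (16 electrodes/well). Dosing day 0 through DIV 12, full media/compound exchange DIV 5, 9. AxIS adaptive spike detection; AUC over days 5/7/9/12; loss-of-signal vs DMSO.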
# [8] = CCTE_Shafer_MEA_dev_spike_duration_mean: CCTE's Neural Network Formation Assay for Mean Spike Duration, Shafer Lab (AID 2284051);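 further: mean network spike duration pooled as area under curve over DIV 5 to 12 recordings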;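 on AC50: potency for a decrease in mean network spike duration versus DMSO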
# Summary of the method: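 Spontaneous activity was recorded on days 5, 7, 9 and 12 from rat cortical cultures grown on microelectrode arrays and dosed continuously from day 0, with media and compound renewed after the DIV 5 and 9 recordings. Network-spike duration was collapsed by area under the curve.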
# [9] = CCTE_Shafer_MEA_dev_network_spike_duration_std: CCTE's Neural Network Formation Assay for Standard Deviation of Network Spike Duration, Shafer Lab (AID 2284052);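 further: hits are decreases in network spike duration SD versus DMSO vehicle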
# Summary of the method: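 Network spike duration variability was collapsed across recordings on days 5, 7, 9 and 12 by trapezoidal area-under-curve and fitted downward against DMSO. Cultures were rat cortical neurons on PEI-coated MEA plates, dosed continuously from plating, refed with compound DIV 5/9.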
# DIO2 (gene 1734) = experiment: CCTE_GLTED_hDIO2: CCTE's human Deiodinase 2 (DIO2) Inhibition Assay, Great Lakes Toxicology and Ecology Division (GLTED) Lab (AID 2284050; active means hit-call score of the fitted dose curve at least 0.9, where 1 is the maximum)
# Summary of the method: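 Readout: absorbance from Sandell-Kolthoff detection of free iodide released by human DIO2 during a 3 h incubation with chemical. Cell-free format, n=3; activity fitted relative to DMSO negative control.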
compound,measurement,setting,value
NC(O)(C(F)(F)F)C(F)(F)F,outcome,[1],inactive
same,outcome,[2],inactive
same,outcome,[3],inactive
same,outcome,[4],inactive
same,outcome,[5],inactive
same,outcome,[6],inactive
same,AC50,[7],0.00434 µM (active)
same,outcome,[7],inactive
same,outcome,[8],inactive
same,outcome,[9],inactive
OCC(O)CC(F)(F)C(F)(F)C(F)(F)C(F)(F)F (configuration not stated),outcome,[1],inactive
same,outcome,[2],inactive
same,outcome,[3],inactive
same,outcome,[4],inactive
same,outcome,[5],inactive
same,outcome,[6],inactive
same,outcome,[7],inactive
same,outcome,[8],inactive
same,outcome,[9],inactive
C=CC(=O)OCCC(F)(F)C(F)(F)C(F)(F)C(F)(F)F,outcome,[1],inactive
same,outcome,[2],inactive
same,outcome,[3],inactive
same,outcome,[4],inactive
same,outcome,[5],inactive
same,outcome,[6],inactive
same,AC50,[7],23.5 µM (active)
same,AC50,DIO2 (gene 1734),31.5 µM (active)
same,AC50,[8],22.7 µM (active)
same,outcome,[9],inactive
NC(=O)C(F)(F)C(F)(F)C(F)(F)F,outcome,[2],inactive
same,outcome,[3],inactive
same,outcome,[4],inactive
same,outcome,[5],inactive
same,outcome,[6],inactive
same,outcome,[7],inactive
same,outcome,[8],inactive
same,outcome,[9],inactive
CCCCCCCC/C=C\CCCCCCCC(=O)OCC(O)CO (configuration not stated),AC50,DIO2 (gene 1734),38.5 µM (active)
O=S(=O)(Cl)C(F)(F)C(F)(F)C(F)(F)C(F)(F)C(F)(F)C(F)(F)C(F)(F)C(F)(F)F,AC50,DIO2 (gene 1734),66 µM (active)
O=S(=O)(O)CCC(F)(F)C(F)(F)C(F)(F)C(F)(F)F,outcome,[1],inactive
same,outcome,[2],inactive
same,outcome,[3],inactive
same,outcome,[4],inactive
same,outcome,[5],inactive
same,outcome,[6],inactive
same,outcome,[7],inactive
same,outcome,[8],inactive
same,outcome,[9],inactive
OCCCCC(F)(F)C(F)(F)C(F)(F)C(F)(F)F,outcome,[1],inactive
same,outcome,[2],inactive
same,outcome,[3],inactive
same,outcome,[4],inactive
same,outcome,[5],inactive
same,outcome,[6],inactive
same,outcome,[7],inactive
same,outcome,[8],inactive
same,outcome,[9],inactive
C=CC(=O)OCC(F)(F)C(F)(F)C(F)(F)COC(=O)C=C,AC50,[1],1.52 µM (active)
same,outcome,[2],inactive
same,AC50,[3],3.86 µM (active)
same,AC50,[4],8.65 µM (active)
same,outcome,[5],inactive
same,AC50,[6],1.18 µM (active)
same,AC50,[7],4.61 µM (active)
same,AC50,DIO2 (gene 1734),26.3 µM (active)
same,AC50,[8],5.18 µM (active)
same,outcome,[9],inactive
FC(F)(F)C(F)(F)C(F)(F)C(F)(F)C(F)(F)C(F)(F)C(F)(F)CCI,outcome,[1],inactive
same,outcome,[2],inactive
same,outcome,[3],inactive
same,outcome,[4],inactive
same,outcome,[5],inactive
same,outcome,[6],inactive
same,outcome,[7],inactive
same,outcome,[8],inactive
same,outcome,[9],inactive
OC(O)C(F)(F)C(F)(F)F,outcome,[2],inactive
same,outcome,[3],inactive
same,outcome,[4],inactive
same,outcome,[5],inactive
same,outcome,[6],inactive
same,outcome,[7],inactive
same,outcome,[8],inactive
same,outcome,[9],inactive
CCCCCCCC/C=C\CCCCCCCC(=O)N(C)CC(=O)O,AC50,DIO2 (gene 1734),55.6 µM (active)
CO[Si](C)(CCC(F)(F)C(F)(F)C(F)(F)C(F)(F)C(F)(F)C(F)(F)F)OC,outcome,[2],inactive
same,outcome,[3],inactive
same,outcome,[4],inactive
same,outcome,[5],inactive
same,outcome,[6],inactive
same,outcome,[7],inactive
same,outcome,[8],inactive
same,outcome,[9],inactive
CCN(CCO)S(=O)(=O)C(F)(F)C(F)(F)C(F)(F)C(F)(F)C(F)(F)C(F)(F)C(F)(F)C(F)(F)F,outcome,[1],inactive
same,outcome,[2],inactive
same,outcome,[3],inactive
same,outcome,[4],inactive
same,outcome,[5],inactive
same,outcome,[6],inactive
same,outcome,[7],inactive
same,outcome,[8],inactive
same,outcome,[9],inactive
CCCCCCCCn1sc(Cl)c(Cl)c1=O,AC50,DIO2 (gene 1734),26 µM (active)
CCCCCCCCCCCCCC[P+](CCCC)(CCCC)CCCC,AC50,DIO2 (gene 1734),17.1 µM (active)
O=S(=O)(O)CCC(F)(F)C(F)(F)C(F)(F)C(F)(F)C(F)(F)C(F)(F)C(F)(F)C(F)(F)F,outcome,[2],inactive
same,outcome,[3],inactive
same,outcome,[4],inactive
same,outcome,[5],inactive
same,outcome,[6],inactive
same,outcome,[7],inactive
same,outcome,[8],inactive
same,outcome,[9],inactive
OCC(F)(F)C(F)(F)C(F)(F)C(F)(F)C(F)(F)C(F)(F)C(F)(F)C(F)(F)CO,outcome,[1],inactive
same,outcome,[2],inactive
same,outcome,[3],inactive
same,outcome,[4],inactive
same,outcome,[5],inactive
same,outcome,[6],inactive
same,AC50,[7],22.5 µM (active)
same,AC50,[8],15 µM (active)
same,outcome,[9],inactive
O=C(O)C(F)(F)C(F)(F)C(F)(F)OC(F)(F)F,outcome,[2],inactive
same,outcome,[3],inactive
same,outcome,[4],inactive
same,outcome,[5],inactive
same,outcome,[6],inactive
same,outcome,[7],inactive
same,outcome,[8],inactive
same,outcome,[9],inactive
NC(=O)C(F)(F)C(F)(F)C(F)(F)C(F)(F)C(N)=O,outcome,[2],inactive
same,outcome,[3],inactive
same,outcome,[4],inactive
same,outcome,[5],inactive
same,outcome,[6],inactive
same,outcome,[7],inactive
same,outcome,[8],inactive
same,outcome,[9],inactive
CCN=C1C=CC(=C(c2ccc(N(CC)CC)cc2)c2ccc(N(CC)CC)cc2)c2ccccc21,AC50,DIO2 (gene 1734),42 µM (active)
CCN=c1cc2oc3cc(NCC)c(C)cc3c(-c3ccccc3C(=O)OCC)c-2cc1C,AC50,DIO2 (gene 1734),154 µM (active)
C=CC(=O)OCC(F)(F)C(F)(F)C(F)(F)C(F)(F)C(F)(F)C(F)(F)C(F)(F)C(F)F,AC50,DIO2 (gene 1734),10.3 µM (active)
OCC(F)(F)C(F)(F)C(F)(F)CO,outcome,[1],inactive
same,outcome,[2],inactive
same,AC50,[3],15 µM (active)
same,outcome,[4],inactive
same,outcome,[5],inactive
same,outcome,[6],inactive
same,outcome,[7],inactive
same,outcome,[8],inactive
same,outcome,[9],inactive
CNS(=O)(=O)C(F)(F)C(F)(F)C(F)(F)C(F)(F)C(F)(F)C(F)(F)C(F)(F)C(F)(F)F,outcome,[1],inactive
same,outcome,[2],inactive
same,outcome,[3],inactive
same,outcome,[4],inactive
same,outcome,[5],inactive
same,outcome,[6],inactive
same,outcome,[7],inactive
same,outcome,[8],inactive
same,outcome,[9],inactive
OCC(F)(F)C(F)(F)C(F)(F)C(F)(F)C(F)(F)C(F)(F)CO,outcome,[1],inactive
same,outcome,[2],inactive
same,outcome,[3],inactive
same,outcome,[4],inactive
same,outcome,[5],inactive
same,outcome,[6],inactive
same,outcome,[7],inactive
same,outcome,[8],inactive
same,outcome,[9],inactive
NC(=O)C(F)(F)C(F)(F)C(F)(F)C(F)F,outcome,[2],inactive
same,outcome,[3],inactive
same,outcome,[4],inactive
same,outcome,[5],inactive
same,outcome,[6],inactive
same,outcome,[7],inactive
same,outcome,[8],inactive
same,outcome,[9],inactive
C=C(C)C(=O)OCC(F)(F)C(F)(F)C(F)(F)C(F)F,AC50,DIO2 (gene 1734),34 µM (active)
CCCCCCCCCCCCC[N+](C)(C)Cc1ccccc1,AC50,DIO2 (gene 1734),22.2 µM (active)
